Results filed as inconclusive are left out. Active and inactive are the calls of the source. Calls come from the whole dose curve; as a rule, active = well fitted inhibition curve with a large enough effect; inconclusive = small, poorly fitted or top-dose-only effect; inactive = no such curve, though single readings can be large or run the other way.
System: Zika virus NS2B-NS3 protease (unlinked complex)
Assay: Primary screen GU Rhodamine qHTS for Zika virus inhibitors: Unlinked NS2B-NS3 protease assay (AID 1347159); note: nearly all actives have a fitted effect of over 60% in size
Details: Recombinant ZIKV NS2B-NS3 protease, Rhodamine110 substrate fluorescence; series mostly up to 107 µM
Method in brief: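 A qHTS format was used, with compound concentrations ranging up to 114 microM. Each compound was preincubated with 25 nM NS2B-NS3 protease, and the substrate was then added at 1.5 microM. Curves were fitted with a 4-parameter Hill model.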
Potency is the fitted concentration of half-maximal effect.

Row | SMILES | Potency
1 | Cc1c(OCc2cccc(-c3ccc(C(=O)O)cc3)c2)cc2c(c1C)C(=O)C(C1CCCC1)C2 (configuration not stated) | 1.78 µM (active)
2 | C=CC(C)(C)c1[nH]c2ccccc2c1C[C@@H]1NC(=O)[C@H](C)NC1=O | inactive
3 | CC(=O)[C@H]1CC[C@H]2[C@@H]3CC=C4C[C@@H](OS(=O)(=O)O)CC[C@]4(C)[C@H]3CC[C@]12C | 17.8 µM (active)
4 | COc1ccc(S(=O)(=O)Nc2cc(Cl)cc(Cl)c2OC)cc1N1CCNCC1 | inactive
5 | CCCCc1ccc(NS(=O)(=O)c2ccc(F)cc2)cc1 | 50.1 µM (active)
6 | O=C(O)CSc1cc(NS(=O)(=O)c2ccc(Br)cc2)c2ccccc2c1O | 3.16 µM (active)
7 | O=C(N[C@H](Cc1cscn1)C(=O)N[C@@H](CC1CCCCC1)[C@@H](O)[C@@H](O)C1CC1)c1nc2ccccc2[nH]1 | inactive
8 | CCOc1cc(C(C)(C)C)ccc1C1=NC(C)(c2ccc(Cl)cc2)C(C)(c2ccc(Cl)cc2)N1C(=O)N1CCN(CCCS(C)(=O)=O)CC1 (configuration not stated) | inactive
9 | CCn1c(=O)c(-c2ccc(-c3cncs3)cc2Cl)cc2cnc(Nc3ccc(N4CCN(C)CC4)cc3)nc21 | inactive
10 | C=C(CCC1C(C)(O)CCC2C(C)(C)C(O)CCC12C)C(O)CO (configuration not stated) | 39.8 µM (active)
11 | CCc1c(Cl)c(O)c(Cl)c(O)c1C(=O)O[C@H]1[C@H](O)[C@H](OC)[C@H](OC/C2=C\C=C\C[C@H](O)/C(C)=C\[C@H](CC)[C@@H](O[C@@H]3OC(C)(C)[C@@H](OC(=O)C(C)C)[C@H](O)[C@@H]3O)/C(C)=C/C(C)=C/C[C@@H]([C@@H](C)O)OC2=O)O[C@@H]1C | 11.2 µM (active)
12 | CC(=O)O[C@H]1[C@H](O)C[C@@]2(C)C(CC[C@]3(C)C2CC=C2C4CC(C)(C)CC[C@]4(C(=O)O)CC[C@]23C)C1(C)C (some centres not stated) | 7.94 µM (active)
13 | O=C(Nc1ccn(Cc2ccc(O)cc2C(F)(F)F)n1)c1c(F)cccc1F | inactive
14 | CC(=O)OC1CCC2(C)C(CCC3(C)C2CC=C2C4C(C)C(C)CCC4(C)CCC23C)C1(C)C(=O)O (configuration not stated) | 3.98 µM (active)
15 | COc1cc(CCc2ccc(OCC=C(C)C)cc2)cc(OC)c1OC | inactive
16 | CC[C@@H](Nc1c(Nc2cccc(C(=O)N(C)C)c2O)c(=O)c1=O)c1cc(C(C)C)co1 | 22.4 µM (active)
17 | Cc1ccc(C)c(-c2cc(C(F)(F)F)nn2-c2ccc(S(N)(=O)=O)cc2)c1 | inactive
18 | CC(OC1OCCN(Cc2n[nH]c(=O)[nH]2)C1c1ccc(F)cc1)c1cc(C(F)(F)F)cc(C(F)(F)F)c1 (configuration not stated) | 44.7 µM (active)
19 | COc1cc2c(c(OC)c1CC=C(C)C)C[C@H](c1ccc(O)c(CC=C(C)C)c1O)CO2 | 17.8 µM (active)
20 | CC12CCC3C1C(c1c(cc(O)c(C(=O)c4ccccc4)c1O)O2)C3(C)C (configuration not stated) | 8.91 µM (active)
21 | C=C1/C(=C/C=C2\CCC[C@]3(C)[C@@H]([C@H](C)/C=C/[C@H](O)C4CC4)CC[C@@H]23)C[C@@H](O)C[C@@H]1O | 50.1 µM (active)
22 | O=S(=O)(Cc1ccccc1)Nc1ccc(-c2ccc3c(cnn3-c3ccc(F)cc3)c2)c(C(F)(F)F)c1 | 20 µM (active)
23 | CCNC1(C(N)=O)CN(c2nc(C)nc3c(-c4ccc(Cl)cc4)c(-c4ccccc4Cl)nn23)C1 | inactive
24 | C/C=C(/C)C(=O)O[C@H]1[C@H](OC(=O)/C(C)=C\C)[C@@]23C(CC1(C)C)[C@]1(CCC4[C@@]5(C)CC[C@H](O[C@@H]6O[C@H](C(=O)O)[C@@H](O)[C@H](O[C@@H]7O[C@H](CO)[C@H](O)[C@H](O)[C@H]7O[C@@H]7O[C@@H](C)[C@H](O)[C@@H](O)[C@H]7O[C@@H]7OC[C@@H](O)[C@H](O)[C@H]7O)[C@H]6O[C@@H]6O[C@H](CO)[C@H](O)[C@H](O)[C@H]6O)C(C)(C)C5CC[C@@]4(C)[C@]1(C)C[C@H]2O)O[C@H]3O (some centres not stated) | 3.98 µM (active)
25 | Cc1cc(OCCCS(C)(=O)=O)cc(C)c1-c1cccc(COc2ccc(C3=CC(=O)NS3=O)cc2)c1 (configuration not stated) | 3.55 µM (active)
26 | CCC/C=C/c1cc2c(C=O)c(O)c(CC=C(C)C)cc2o1 | 7.94 µM (active)
27 | C=C1CCC[C@]2(C)CC/C(=C(/CO)C(=O)OC)C[C@@H]12 | 20 µM (active)

Reference: PubChem BioAssay (NCATS)
